Results filed as inconclusive are left out. The source made the active and inactive calls. Calls follow the shape of the dose curve; as a rule, active = well fitted cell-killing curve with a large enough effect; inconclusive = small, poorly fitted or top-dose-only effect; inactive = flat fitted curve, though single readings scatter.
% is scaled to controls: 0 for no effect and ±100 for the full control effect.

This test can be described thus: qHTS of pediatric cancer cell lines to identify multiple opportunities for drug repurposing: Primary screen for control Hh wild type fibroblast cells (AID 1347106).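 Also: a drop in luminescence marks cytotoxicity and a rise apparent proliferation; nearly all actives have a fitted effect of over 55% in size.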 The following applies: Hh wild-type fibroblast viability, CellTiter-Glo luminescence, 48 h; series mostly up to 46 µM. The method, boiled down: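 Viability after 48 h compound treatment at 37C, 500-1,000 cells/well, read as ATP luminescence with CellTiter-Glo. Primary screens used 11-point (MIPE, 0.78 nM-46 µM) or 8-point (NPC, 0.59 nM-46 µM) final concentrations; follow-up screens used 11-point dilutions.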
On the technique in general: Quantitative high-throughput screening tests each substance at several concentrations.
As to `NS(=O)(=O)c1cc2c(cc1Cl)NC(CSCc1ccccc1)=NS2(=O)=O`, the result was inactive.

Consider `O=C1NC(=O)[C@@]2(CCOc3ccc(F)cc32)N1`, for which the result was inactive.

For the compound `Cc1ccc(C(C)C)cc2c(C)ccc1-2`, the compound was classed as inactive.

Regarding `Cc1c(Cl)cccc1Nc1ccccc1C(=O)O`, the compound was called inactive.

Take `O=c1cc(CO)occ1O`: the compound was classed as inactive.

Consider `C#CCN(C)Cc1ccccc1`, for which the outcome was inactive.

Take `CN(C)CCOC(C)(c1ccccc1)c1ccccn1` (stereo not drawn): the outcome was inactive.

Regarding `CCCOC(=O)c1ccccc1`, the call was inactive.

Turning to `CC1=C(CC(=O)O)c2cc(F)ccc2/C1=C\c1ccc(S(C)=O)cc1` (stereo not drawn), the result was inactive.

`C[C@H](NC(CCc1ccccc1)C(=O)O)C(=O)N1CCC[C@H]1C(=O)O` (stereo partly drawn): the compound was classed as inactive.

Turning to `CC(C)C(=O)c1c(C(C)C)nn2ccccc12`, the compound was called inactive.

Consider `C=Cc1c(C)c2cc3[nH]c(cc4nc(cc5nc(cc1[nH]2)C(C)=C5CCC(=O)O)C(CCC(=O)O)=C4C)c(C)c3C=C`, for which the result was inactive.

With `O=C(O)[C@@H]1CSCN1`, the compound was classed as inactive.

As to `CC(=O)Nc1ccc(/C=N/NC(N)=S)cc1`, the call was inactive.

With `NC1CCN(c2cccc(Cl)n2)CC1`, the outcome was inactive.

For the compound `C=CCn1c(=O)n([C@@H]2O[C@H](CO)[C@@H](O)[C@H]2O)c2nc(N)[nH]c(=O)c21`, the compound was called inactive.

As for `Cc1cccc(C)c1NC(=O)CN(CC(=O)O)CC(=O)O`, the compound was classed as inactive.

Turning to `COc1ccc(S(=O)(=O)Nc2nnc(CC(C)C)s2)cc1`, the compound was classed as inactive.

Consider `CC(C)(C)C(=O)NCCCC(=O)O`, for which the call was inactive.

For `C[C@@H](O)[C@H](N)C(=O)O`, the result was inactive.

In the case of `CC(O)CN(CCN(CC(C)O)CC(C)O)CC(C)O` (stereo not drawn), the compound was called inactive.

Take `Cc1cccc(Nc2cc(Cl)nc(SCC(=O)O)n2)c1C`: the compound was classed as inactive.

Turning to `O=S(=O)(O)c1cc(I)c(O)c2ncccc12`, the compound was classed as inactive.

As to `Cc1ncc(COP(=O)(O)O)c(C=O)c1O`, the compound was classed as inactive.

For the compound `Cc1cc(CC(=O)O)n(C)c1C(=O)c1ccc(Cl)cc1`, the call was inactive.

For `CCC(=O)Nc1ccc(O)cc1`, the compound was classed as inactive.

Consider `CN1[C@@H]2CC[C@H]1CC(OC(=O)C(O)c1ccccc1)C2` (stereo partly drawn), for which the compound was classed as inactive.

For the compound `CCCCc1ncc(/C=C(\Cc2cccs2)C(=O)O)n1Cc1ccc(C(=O)O)cc1`, the call was inactive.

For the compound `NS(=O)(=O)c1cc2c(cc1C(F)(F)F)NC(Cc1ccccc1)NS2(=O)=O` (stereo not drawn), the result was inactive.

Regarding `NC(N)=NCCC[C@H](N)C(=O)O`, the activity change, negative = cytotoxic was 15% [at 4.84 µM] (inactive).

As to `CN(C)CCCO[C@@H]1[C@H]2OC(C)(C)O[C@H]2O[C@@H]1C(O)CO` (stereo partly drawn), the compound was called inactive.

As to `CC(=O)Oc1c(C)c(C)c2c(c1C)CC[C@@](C)(CCC[C@H](C)CCC[C@H](C)CCCC(C)C)O2`, the call was inactive.

`O=c1cc[nH]c(=O)[nH]1`: the result was inactive.

Take `Cn1c(=O)c2c(ncn2CC2OCCO2)n(C)c1=O`: the outcome was inactive.

`N[C@@H](CSSC[C@H](N)C(=O)O)C(=O)O`: the activity change, negative = cytotoxic is 21.8% [at 0.597 µM] (inactive).

On to `COc1cc(C)c(Cc2cnc(N)nc2N)cc1OC`, for which the result was inactive.

On to `Nc1ccc(S(=O)(=O)Nc2ccc(Cl)nn2)cc1`, for which the result was inactive.

As for `O=C1NS(=O)(=O)c2ccccc21`, the call was inactive.

For the origin of these results see PubChem BioAssay (NCATS).
